Results on 40 compounds are retold here after the supplement of paper PMC6805474.

Each structure is given as a SMILES string.

In this assay the test system is Schistosoma mansoni schistosomula (LE). The assay is described as follows: XTT viability relative to DMSO control; higher = more viable (less active). Particulars: 72 h; 10 µM. As to the method:
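XTT/PMS was then added for a further 24 h (72 h total) and A450 was read. % viability = (sample - heat-killed control)/(DMSO control - heat-killed control) x 100, from duplicate wells in two independent experiments.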
Background: Formazan colour is commonly taken as a measure of viable cells.
On to `c1ccc(Oc2ccc(-c3cncc(-c4ccc5[nH]ccc5c4)n3)cc2)cc1`, for which the XTT viability stood at 3.06%.

As to `CN1CCN(c2cc(-c3ccc(F)cc3)nc(-c3ccncc3)n2)CC1`, the XTT viability came to 63%. As to `CC(=O)NC[C@@H]1CN(c2ccc(N3CCOCC3)c(F)c2)C(=O)O1`, the XTT viability was 94.2%. As for `CC(=O)NC[C@H]1CN(c2ccc(N3CCSCC3)c(F)c2)C(=O)O1`, the figure is 145%; as for `O=C(C(Cc1c[nH]c2ccccc12)NS(=O)(=O)c1ccc(Cl)cc1)N1CCCCC1` (stereo not given), 96.4%; as for `CS(=O)(=O)c1ccccc1C(=O)N(Cc1ccccc1)c1ccccc1`, 106%. For the compound `CCc1ccc([C@@H]2C[C@H](C(F)(F)F)n3ncc(C(=O)NCc4ccc(OC)cc4)c3N2)cc1`, the XTT viability is 99.5%. The same measure for `Nc1ccc2ncnc(Nc3ccc(OCc4cccc(F)c4)c(Cl)c3)c2c1`: 55.9%; for `Cc1ccc(NC(=O)CC2COc3ccccc3O2)cc1Cl` (stereo not given): 125%. As for `FC(F)(F)c1ccc(N(c2cccnc2)C2CCN(c3ccc(C(F)(F)F)cn3)CC2)cc1`, the figure is 77.5%. Consider `CCCS(=O)(=O)N1CCC(CO)(Cc2ccccc2C(F)(F)F)CC1`, for which the XTT viability was found to be 95.7%. As for `CC(C)NCC(=O)Nc1cccc(C(=O)Nc2cccc(C(F)(F)F)c2)c1`, the figure is 86.7%. With `COc1cccc(-c2cc3c(Nc4cccnc4)nccc3[nH]2)c1`, the XTT viability turned out to be 104%. Regarding `COc1cc(C2=NCCN2)cc2cc(-c3ccc(C4=NCCN4)cc3)oc12`, the XTT viability came out at 4.86%. The same measure for `C[C@]1(O)C[C@@H](c2nc(-c3ccc4ccc(-c5ccccc5)nc4c3)c3c(N)nccn32)C1`: 64%; for `Nc1nc2ccc(-c3cncc(Oc4ccc(F)cc4)c3)cc2[nH]1`: 111%. Turning to `CC(C)n1ncc2c(C(=O)NCC(c3cccs3)N3CCOCC3)cc(-c3ccccc3)nc21` (stereo not given), the XTT viability is 71.6%. Turning to `Cc1[nH]c2cc(F)cc(F)c2c(=O)c1-c1ccc(Oc2ccc(OC(F)(F)F)cc2)cc1`, the XTT viability turned out to be 74.6%.

As to `CNc1cc(C)nc(C2CN(C(=O)c3n[nH]c4ccccc34)CCO2)c1` (stereo not given), the XTT viability came out at 123%.

With `OCc1ccc(-c2cncc(Nc3cccc(Cl)c3)c2)cc1`, the XTT viability was 99.5%. As to `CC(C)(C)c1cc(C(=O)Nc2cccnc2)cc(C(=O)Nc2cccnc2)c1`, the XTT viability stood at 79.8%. For the compound `CCC(C)NC(=O)c1ccc(NC(=O)C2(c3ccccc3)CCCC2)cc1` (stereo not given), the XTT viability stood at 90.6%. The same measure for `Cc1ccccc1C(=O)N1N=C(Nc2ccccc2)SC1(C)C`: 88.7%; for `Clc1cccc(C(c2ccc(CN3CCNCC3)cc2)n2ccnc2)c1` (stereo not given): 76.1%; for `COc1ccc(OC(C)C(=O)Nc2ccc(Cl)cc2C)cc1` (stereo not given): 97.2%.

For the compound `COc1cc(C(F)(F)F)nc2ccc(C)c(N)c12`, the XTT viability was determined as 79.3%. As for `O=C1N(Cc2cc3ccccc3s2)CC2CN(Cc3ccccc3)CCN12` (stereo not given), the XTT viability turned out to be 87.2%. For the compound `CCOC(=O)c1cc(-c2csc(Nc3c(C)cc(C)cc3C)n2)on1`, the XTT viability came out at 95.6%. The same measure for `CC1=Nc2ccc(Cl)cc2C(c2ccccc2)N1CCNC(=O)CN(C)C` (stereo not given): 113%; for `c1ccc(C[C@@H]2CN(c3nccc(Oc4ccc(-n5ccnc5)cc4)n3)CCN2)cc1`: 94.4%; for `O=C(NCc1cc(Cl)cc(Cl)c1)c1c(C(F)(F)F)nc2ccccn12`: 93.7%.

In the case of `COc1ccc(Oc2ccc([C@@H](C)N(C)c3ncc4c(N)nc(N)nc4n3)cc2)cc1`, the XTT viability is 4.74%. Take `COc1ccccc1OCCCCn1c(C2CC2)nc2ccccc21`: the XTT viability came to 76%. The same measure for `COc1ccc(C2CC(c3cccs3)=NN2C(=O)c2ccco2)cc1OC` (stereo not given): 65.7%; for `CC(C)(CN)c1nc(-c2ccc(Cl)c(O)c2)c(-c2ccnc(N)n2)[nH]1`: 156%. As for `CCc1ccc(S(=O)(=O)Nc2cc(CN3CCN(CCC(C)C)CC3)ccc2C)cc1`, the figure is 85.8%. For the compound `Cc1cccnc1NC(=O)c1cccc(OCc2c(C)noc2C)c1`, the XTT viability worked out at 114%. As to `O=C1COCc2ccc(Br)cc2N1Cc1ccc(C(F)(F)F)cc1`, the XTT viability is 99.5%.

As to `O=C(Nc1cnc2ccccc2c1)c1cccc(-n2cnnn2)c1`, the XTT viability was 85.7%. The same measure for `N=C(N)Nc1ccc(-c2ccc(-c3ccc(NC(=N)N)cc3Cl)o2)c(Cl)c1`: 61.7%.
